Source: PubChem
The list is not random: actives were taken first. Their share in the collection is about 22%.
CYP2C9 act: CYP2C9 (human) activation; P11712; recombinant CYP2C9, luciferin-H conversion, luminescence; stronger effect = higher value; factor 1 = untreated enzyme, 0 = blocked; activation factor at 5 µM; hit rate 1.4% among 96,000;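 active = activation factor of 2 or more for CYP2C9 at a 5 µM dose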;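 also: 0 = sulfaphenazole-blocked wells and 1 = vehicle-only wells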
Target sequence (P11712 whole entry, looked up): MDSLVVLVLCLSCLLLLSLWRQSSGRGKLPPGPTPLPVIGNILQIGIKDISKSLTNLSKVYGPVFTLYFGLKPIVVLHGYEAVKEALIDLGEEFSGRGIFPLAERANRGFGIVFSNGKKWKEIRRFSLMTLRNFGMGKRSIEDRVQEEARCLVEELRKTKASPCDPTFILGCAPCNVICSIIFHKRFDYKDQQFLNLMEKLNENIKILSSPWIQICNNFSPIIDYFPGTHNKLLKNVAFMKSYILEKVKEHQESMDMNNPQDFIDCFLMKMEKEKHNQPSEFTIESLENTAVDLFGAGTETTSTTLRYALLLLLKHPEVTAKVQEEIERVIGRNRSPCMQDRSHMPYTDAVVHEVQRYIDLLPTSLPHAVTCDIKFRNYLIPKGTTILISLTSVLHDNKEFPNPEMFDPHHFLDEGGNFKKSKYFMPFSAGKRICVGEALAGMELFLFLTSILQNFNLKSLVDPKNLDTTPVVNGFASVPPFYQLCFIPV
CYP2C19 activ: activators of human cytochrome P450 2C19; P33261; activation factor at 5 µM; recombinant CYP2C19, luciferin-H EGE luminescence; stronger effect = higher value; 0 = fully inhibited enzyme, 1 = untreated enzyme; 96,000 tested, under 10 active;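 active = activation factor of at least 2 at 5 µM in the primary screen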;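 also: 0 = wells with 2.5 mM tranylcypromine and 1 = vehicle-only wells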
CYP2C9 inhib: blocks human cytochrome P450 2C9; P11712; hit rate 20% among 96,000; inhibition, % at 5 µM; AID 777; CYP2C9 Supersomes, luciferin-H conversion, luminescence;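 active = blocking of liver enzyme CYP2C9 beyond about 50% at 5 µM, limit read from the data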
CYP2C19 inhib: human CYP2C19 inhibition | P33261 | CYP2C19 Supersomes, luciferin-H EGE luminescence, 30 min | inhibition, % at 5 µM | hit rate 21% among 96,000 | AID 778;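 active = CYP2C19 inhibition above a set limit at 5 µM in the primary screen, cut at about 50% in these data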;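 also: plate controls were negative control wells for no effect and 2.5 mM tranylcypromine positive control for full effect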
Measles CPE: protection of cells from measles virus; hit rate 1.5% among 140,000; AID 841; Measles virus-infected cells, CPE protection, absorbance; protection (pct of control), % at 4 µM; in the data active = protection mostly above about 24%, no sharp cut-off; inactive = mostly below about 26%
Numbers without * were called inactive; / = not tested or not shown.

SMILES | CYP2C9 act | CYP2C19 activ | CYP2C9 inhib | CYP2C19 inhib | Measles CPE
COC(=O)CNC(=O)COC(=O)c1cc(Cl)cc(Cl)c1N | / | / | / | / | 15.1
Cc1ccc(Cn2nnnc2CN2CCC(NC(=O)c3ccccc3F)CC2)cc1 | 0.7 | 1 | 26.0 | 1.6 | 7.7
Cc1ccc(S(=O)(=O)CCC(=O)OCC(=O)c2ccc(C)c(C)c2)cc1 | / | / | / | / | 29.9*
CSc1ccc(N2CCN(CCCNC(=O)Nc3ccccc3F)CC2)cc1 | 0.8 | 0.8 | 21.0 | 20.2 | 0.0
COc1ccc(-c2nnc(SCC(=O)N3CCC(Cc4ccccc4)CC3)o2)cc1OC | 0.4 | 0.1 | 64.7* | 93.4* | 12.8
COc1cc(C)c(Br)cc1S(=O)(=O)N1CCOCC1 | / | / | / | / | 15.2
c1ccc(OCCSc2nnnn2C2CCCCC2)cc1 | 0.2 | 0.3 | 82.5* | 67.9* | /
CCCCC(CC)CNC(=O)CN(C)S(=O)(=O)c1cccc2nsnc12 (stereo not drawn) | 0.7 | 0.8 | 25.8 | 23.2 | 38.3*
NC(=O)SCC(=O)Nc1ccc(Cl)c(Cl)c1 | 0.3 | 0.5 | 73.7* | 46.2 | 8.9
Nc1nc2ccc(Oc3ccccc3)cc2s1 | 0.3 | 0.3 | 71.1* | 67.5* | 21.1
COc1ccc(C(=O)N(CC2CCCO2)C(C(=O)NC2CCCC2)c2ccc(C)cc2)cc1OC (stereo not drawn) | 0.8 | 1 | 23.6 | -1.8 | 9.5
CC1CCCN(C(=O)CSc2nnc(-c3c[nH]c4ccccc34)o2)C1 (stereo not drawn) | 1.3 | 0.3 | -31.4 | 71.3* | 15.7
C=C(C)COc1ccc(-c2n[nH]c(C)c2-c2ccc(Br)cc2)c(O)c1 | 0.4 | 0.9 | 56.7* | 11.1 | 6.4
COCC(C)NC(C(=O)Nc1ccc(C)c(Cl)c1)c1ccccc1 (stereo not drawn) | 0.1 | 0.1 | 85.7* | 85.9* | 2.0
CCOC(=O)N1CCC(NC(=O)c2ccc(NC(=O)C3CCCO3)cc2)CC1 (stereo not drawn) | 0.9 | 0.9 | 8.2 | 10.9 | 22.0
CCOc1ccccc1C(=O)N(CN1CCCC1=O)c1cccc(Cl)c1 | 0.9 | 0.9 | 13.3 | 5.1 | 9.7
Cc1noc(C)c1COC(=O)CCc1ccc(S(=O)(=O)N2CCCCC2)cc1 | 0.7 | 0.6 | 32.5 | 41.4 | 23.2
Cc1cccc2cc(CN(CC3CCCO3)C(=O)c3ccncc3)c(=O)[nH]c12 (stereo not drawn) | 0.2 | 0.1 | 82.9* | 88.7* | 5.1
COc1ccc(/C=N/NC(=O)CCCOc2ccc(Cl)cc2Cl)cc1[N+](=O)[O-] | 0.3 | 0.1 | 70.4* | 85.6* | 3.5
c1ccc(-c2noc(-c3ccncc3)n2)nc1 | 0.7 | 0.3 | 25.1 | 67.6* | 3.6
CCc1cc2c(-c3ccccc3)cc(=O)oc2c(CN2CCOCC2)c1O | 0.1 | 0.2 | 92.5* | 78.3* | 6.6
O=C(COC(=O)c1cc2c(s1)CCC2)Nc1ccc(F)cc1 | / | / | / | / | 11.2
CCOC(=O)N1CCN(C(=O)CN(c2cc(Cl)ccc2OC)S(=O)(=O)c2ccccc2)CC1 | 0.4 | 0.8 | 64.7* | 24.3 | 5.2
Nc1ccc(Nc2ccncc2[N+](=O)[O-])cc1 | 0.6 | 0.8 | 41.0 | 20.0 | 5.3
CC1=C(C)CC(C(=O)NCCc2ccccc2)C(C(=O)O)C1 (stereo not drawn) | 0.9 | 0.8 | 11.8 | 15.0 | 8.3
SMILES | CYP2C9 act | CYP2C19 activ | CYP2C9 inhib | CYP2C19 inhib | Measles CPE
Cn1c(=O)c2c(nc(N3CCCCC3)n2CCNC2=NCCC2)n(C)c1=O | 1.1 | 1 | -5.7 | 4.3 | 24.1
O=C(c1ccccc1)c1ccc2nc(N3CCN(C(=O)c4ccco4)CC3)c3nncn3c2c1 | 0.1 | 0.2 | 92.0* | 78.4* | 2.2
COc1ccccc1NC(=S)N(Cc1ccco1)Cc1cc2cccc(C)c2[nH]c1=O | / | / | / | / | 18.0
Cc1ccc(S(=O)(=O)N2CCC(C(=O)NCc3ccncc3)CC2)cc1 | 0 | 0.2 | 99.0* | 83.6* | 16.3
O=C(Nc1ccc2nc(-c3ccc(Br)o3)[nH]c2c1)c1cccs1 | 0.3 | 0.5 | 66.7* | 45.2 | 4.1
Cc1ccc(-n2c(C)cc(C=C(C#N)C#N)c2C)cc1 | 0.7 | 0.6 | 27.2 | 41.7 | /
O=C(NCc1ccccc1)N1CCN(c2ccccc2F)CC1 | 0.9 | 0.4 | 14.1 | 62.1* | 17.8
Cn1c(=O)c(C(=S)NC(=O)C2CC2)c(N)n(Cc2ccccc2)c1=O | 0.7 | 0.8 | 29.6 | 18.5 | 2.8
CCOC(=O)c1c(NC(N)=O)sc(C)c1C | 0.5 | 0.8 | 51.9* | 23.5 | 10.5
